ATXN2 expr inh: Primary qHTS for Inhibitors of ATXN expression; AID 1745845, 2022; 0.72% of 360,000 active; Potency, µM (top dose mostly 57 µM), for the others: top-dose activity change, negative = inhibition, usual class: inhibitors; HEK-293 ATXN2-luciferase reporter, luminescence, 24 h; also: potency is read from the fitted curve at half-maximal effect; % is scaled to controls: 0 for no effect and ±100 for the full control effect; nearly all actives have a fitted effect of over 55% in size
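qHTS (up to 57 uM final) was run with 24 h compound exposure of reporter cells at 37 °C. Each well was multiplexed: SteadyGlo luminescence measured ATXN2-luciferase expression after a fluorogenic Gly-Phe-AFC viability readout (25 uM final).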
HepG2 tox: qHTS for Inhibitors of TGF-b: Cytotox Counterscreen. 0.76% of 410,000 active. AID 588856, 2011. Potency, µM (titrated, usually from 46.1 µM), for inactives: top-dose activity change, negative = cytotoxicity, usual class: cytotoxic. HepG2 CAGA-GFP viability, ATP luminescence, 18 h; also: potency is read from the fitted curve at half-maximal effect
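HepG2 CAGA-GFP cells (1000/well, DMEM with 1% FBS) received compound, then TGF-beta at 500 pg/mL final, and were incubated 18 hours at 37 degrees C. Viability was read by CellTiter-Glo luminescence. Media-only wells were set as complete cell-killing and DMSO as no toxicity.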
S2 tox: Viability Counterscreen for Primary qHTS for Inhibitors of ATXN expression; Potency, µM (titrated, usually from 56.7 µM), most hits filed as cytotoxic; S2 cells (HEK-293 line with an ATXN2-luciferase reporter) viability, CellTiter-Fluor protease fluorescence, 24 h; 0.49% of 400,000 active; AID 651635, 2014; also: potency is read from the fitted curve at half-maximal effect; nearly all actives have a fitted effect of over 40% in size
Six1-Eya2 blk: qHTS Assay for Inhibitors of the Six1/Eya2 Interaction | AID 651725, 2012 | activity change, % (test concentration not listed) | 0.56% of 360,000 active | AlphaScreen GST-Six1/His-Eya2 binding, biochemical; stronger effect = lower value; in the data active = activity change below about -65%; inconclusive = mostly about -30% to -63%; also: % is scaled to controls: 0 for no effect and ±100 for the full control effect
Target sequence (O00167 whole entry, looked up): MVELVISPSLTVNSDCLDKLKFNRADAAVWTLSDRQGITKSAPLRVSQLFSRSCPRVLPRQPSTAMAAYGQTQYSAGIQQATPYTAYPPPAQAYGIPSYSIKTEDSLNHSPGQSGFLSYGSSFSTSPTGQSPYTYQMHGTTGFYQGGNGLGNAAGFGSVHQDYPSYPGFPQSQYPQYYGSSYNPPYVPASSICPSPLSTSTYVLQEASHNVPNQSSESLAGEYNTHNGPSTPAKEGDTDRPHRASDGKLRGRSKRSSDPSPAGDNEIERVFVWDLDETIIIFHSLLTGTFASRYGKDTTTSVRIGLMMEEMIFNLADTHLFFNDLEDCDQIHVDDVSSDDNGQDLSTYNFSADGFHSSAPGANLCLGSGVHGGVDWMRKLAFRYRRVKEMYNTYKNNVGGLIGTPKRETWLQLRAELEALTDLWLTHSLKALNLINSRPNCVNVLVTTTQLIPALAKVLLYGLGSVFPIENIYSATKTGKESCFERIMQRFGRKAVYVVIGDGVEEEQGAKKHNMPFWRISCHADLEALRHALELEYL
Target sequence (Q15475 whole entry, looked up): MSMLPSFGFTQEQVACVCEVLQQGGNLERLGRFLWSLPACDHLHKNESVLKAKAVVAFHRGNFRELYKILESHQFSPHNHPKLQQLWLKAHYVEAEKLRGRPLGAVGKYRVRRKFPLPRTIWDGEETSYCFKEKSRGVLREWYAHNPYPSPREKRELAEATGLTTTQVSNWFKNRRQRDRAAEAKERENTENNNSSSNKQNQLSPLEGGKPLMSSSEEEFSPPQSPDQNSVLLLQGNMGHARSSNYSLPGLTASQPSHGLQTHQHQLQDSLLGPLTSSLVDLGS
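Compounds are tested against tagged Six1 and Eya2 proteins bridged by glutathione donor and nickel acceptor beads; after a one-hour incubation at 37 °C without light, AlphaScreen emission is recorded.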
TGFb SMAD3 inh: qHTS for Inhibitors of TGF-b | HepG2 CAGA-GFP TGF-b/SMAD3 reporter, GFP fluorescence, 18 h; TGF-beta stimulated, 500 pg/mL final | Potency, µM (highest dose often 46.1 µM), for the others: at the highest dose activity, negative = inhibition, hits mostly inhibitors | 1.2% of 410,000 active; also: potency is read from the fitted curve at half-maximal effect; % is scaled to controls: 0 for no effect and ±100 for the full control effect; nearly all actives have a fitted effect of over 65% in size
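GFP signal (ex488/em500-530) from TGF-beta-stimulated HEPG2 CAGA-GFP cells, 500 pg/mL final, 18 h at 37 degrees C in DMEM plus 1% FBS, normalized to unstimulated and DMSO-stimulated controls.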
CtBP-E1A inh: qHTS Assay for Inhibitors of the CtBP/E1A Interaction | 0.49% of 340,000 active | activity change, % (test concentration not listed) | AlphaScreen GST-E1A/His-CtBP binding, 1536-well; stronger effect = lower value | CtBP / adenovirus E1A interaction (AlphaScreen); in the data active = activity change below about -65%; inconclusive = mostly about -30% to -63%; also: % is scaled to controls: 0 for no effect and ±100 for the full control effect
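GST-E1A and His-tagged CtBP (125 nM each as 5X stock) were preincubated with pin-transferred compound for 2 h at 37 °C in the dark, then glutathione donor and nickel acceptor beads were added for 1 h before AlphaScreen reading.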
Active calls of the source: *; [ ] = remark or other dose. A selection: hits, their analogues and other compounds. The true share with any hit is near 2.8%. Unless noted, calls follow the shape of the dose curve; as a rule, active = well fitted curve in the direction sought with a large enough effect; inconclusive = small, poorly fitted or top-dose-only effect, or another doubt; inactive = no such curve, though single readings can be large; an effect the other way counts as inactive or inconclusive.

`Cc1cccc(-n2c(/C=C/c3ccccc3O)nc3ccccc3c2=O)c1` gave HepG2 tox -22% and TGFb SMAD3 inh 11µM*.
Cc1cccn2c(=O)c(/C=C(\C#N)c3nc4ccccc4s3)c(Oc3ccc(F)cc3)nc12 was read as ATXN2 expr inh 0%, HepG2 tox 11%, S2 tox inconclusive and TGFb SMAD3 inh -24%.
For CCC(C)C1NC(=O)C2CCCN2C(=O)C(CC(C)C)OC(=O)CCNC(=O)C(C)N(C)C(=O)C(C(C)C)N(C)C1=O (stereo unspecified) the results were ATXN2 expr inh inconclusive, HepG2 tox -37%, S2 tox inconclusive, Six1-Eya2 blk 10, TGFb SMAD3 inh -13% and CtBP-E1A inh 10.
For CN1CC[C@]23c4c5ccc(O)c4O[C@H]2[C@@H](O)CC[C@H]3[C@H]1C5 the results were ATXN2 expr inh 10%[116 µM] and S2 tox inactive.
Cn1c(=O)oc2cc(S(=O)(=O)N3CCCC(C(=O)N4CCN(c5cccc(Cl)c5)CC4)C3)ccc21 (stereo unspecified) was read as ATXN2 expr inh -16%, HepG2 tox 1%, S2 tox inconclusive and TGFb SMAD3 inh inconclusive.
COc1ccc(OC)c(N2C(=O)NC(=O)/C(=C\c3ccc([N+](=O)[O-])s3)C2=O)c1 was read as ATXN2 expr inh -26%, HepG2 tox 0%, S2 tox inactive, Six1-Eya2 blk -67*, TGFb SMAD3 inh inconclusive and CtBP-E1A inh inconclusive.
For COc1cccc(C(c2nnnn2C2CCCC2)N2CCC3(CC2)C(=O)NCN3c2ccccc2)c1OC (stereo unspecified) the results were ATXN2 expr inh inconclusive, HepG2 tox 9%, Six1-Eya2 blk -17, TGFb SMAD3 inh inconclusive and CtBP-E1A inh -10.
Cc1ccc(-c2cc(-c3ccc(C)cc3)[n+](C)o2)cc1 was read as ATXN2 expr inh -35%, HepG2 tox -30%, S2 tox inactive, Six1-Eya2 blk 2, TGFb SMAD3 inh 7.1µM* and CtBP-E1A inh 9.
Screening CCOc1ccc(S(=O)(=O)NCCc2sc3nc(-c4ccc(C)cc4)nn3c2C)cc1 returned HepG2 tox 0% and TGFb SMAD3 inh 14µM*.
`OCCCBr` gave ATXN2 expr inh 2%[116 µM] and S2 tox inactive.
For COc1ccc2cc1Oc1ccc(cc1)C[C@H]1c3cc(c(OC)cc3CCN1C)Oc1c(OC)c(OC)cc3c1[C@H](C2)N(C)CC3 the results were ATXN2 expr inh inconclusive, HepG2 tox -60%, S2 tox 25µM*, Six1-Eya2 blk -4, TGFb SMAD3 inh inconclusive and CtBP-E1A inh -28.
`Cc1nc2ccccc2c(=O)n1-c1ccccc1Cl` gave ATXN2 expr inh -26%[116 µM] and S2 tox inconclusive.
`S=C(NCCc1ccccc1)N1Cc2cc(-c3ccccc3)ccc2-n2nncc2C1` gave ATXN2 expr inh -26%, HepG2 tox -1%, S2 tox inconclusive, Six1-Eya2 blk 2, TGFb SMAD3 inh inconclusive and CtBP-E1A inh 5.
For CC(=O)Nc1cc(-c2cccc(C(=O)N(C)C)c2)cn2c(-c3cccc(C(F)(F)F)c3)cnc12 the results were ATXN2 expr inh 0%, HepG2 tox -20%, S2 tox inconclusive, Six1-Eya2 blk -8, TGFb SMAD3 inh 0% and CtBP-E1A inh -9.
`CCOc1ccccc1NC(=O)NCc1ccc2c(c1)CCN2C(=O)c1ccccc1` gave HepG2 tox -17% and TGFb SMAD3 inh inconclusive.
For COc1cccc2c1C(=O)c1c(O)c3c(c(O)c1C2=O)CC(O)(C(C)=NO)CC3OC1CC(N)C(O)C(C)O1 (stereo unspecified) the results were ATXN2 expr inh 1.6µM*, HepG2 tox 3%, S2 tox inconclusive, Six1-Eya2 blk inconclusive, TGFb SMAD3 inh 6.3µM* and CtBP-E1A inh 5.
Screening O=c1[nH]c2ccccc2n1C1CCN(C(CCc2ccccc2)c2nnnn2C2CCCC2)CC1 (stereo unspecified) returned ATXN2 expr inh 25µM*, HepG2 tox -30%, S2 tox inconclusive, Six1-Eya2 blk -20, TGFb SMAD3 inh inconclusive and CtBP-E1A inh -1.
Screening CCNC1(c2cccs2)CCCCC1=O (stereo unspecified) returned S2 tox inactive.
Screening Cc1cccc(-n2c(/C=C/c3ccc([N+](=O)[O-])o3)nc3ccccc3c2=O)c1 returned ATXN2 expr inh 14µM*, HepG2 tox -25%, S2 tox inconclusive, Six1-Eya2 blk 5, TGFb SMAD3 inh inconclusive and CtBP-E1A inh -1.
Screening COc1ccccc1N=c1scc(-c2ccc(S(=O)(=O)N3CCCC3)cc2)n1C returned HepG2 tox -23% and TGFb SMAD3 inh inconclusive.
For Cc1ccccc1-n1c(O)c(/C=C2/C(c3ccccc3)=Nc3ccccc32)c(=O)[nH]c1=O the results were ATXN2 expr inh 13%, HepG2 tox -42%, S2 tox inactive, Six1-Eya2 blk 1, TGFb SMAD3 inh 25µM* and CtBP-E1A inh -9.
`O=C(N/N=C/c1c(O)n(C2CCCCC2)c(=S)[nH]c1=O)c1ccccc1` gave ATXN2 expr inh 15%, HepG2 tox -1%, S2 tox inactive, Six1-Eya2 blk -5, TGFb SMAD3 inh 23% and CtBP-E1A inh -18.
Screening O=c1c2ccccc2nc(/C=C\c2ccccc2F)n1-c1ccc(O)cc1 returned HepG2 tox -20% and TGFb SMAD3 inh -2%.
c1ccc(-c2cc(-c3ccccc3)[n+](-c3ccccc3)c(-c3ccccc3)c2)cc1 was read as ATXN2 expr inh 8.9µM*, HepG2 tox -23%, Six1-Eya2 blk -6, TGFb SMAD3 inh 13µM* and CtBP-E1A inh -13.
O=C(CCC1N=C2c3ccccc3N=C(SCc3cccc(Cl)c3)N2C1=O)N1CCN(c2ccccc2)CC1 (stereo unspecified) was read as ATXN2 expr inh -13%, HepG2 tox -29%, S2 tox inconclusive and TGFb SMAD3 inh 10µM*.
For O=C(N/N=C/c1c(O)n(Cc2ccco2)c(=O)[nH]c1=O)c1ccccc1O the results were ATXN2 expr inh 1%, HepG2 tox 2%, S2 tox inconclusive, Six1-Eya2 blk -87*, TGFb SMAD3 inh 1% and CtBP-E1A inh -89*.
N#Cc1cc(NC(=O)c2ccc(Cl)cc2)ccc1Sc1ccccc1 was read as ATXN2 expr inh inconclusive, HepG2 tox -1%, S2 tox inconclusive, Six1-Eya2 blk 10, TGFb SMAD3 inh inconclusive and CtBP-E1A inh 32.
Screening CCOc1cccc(CC(=O)NCc2ccc3c(c2)CCN3C(=O)c2cccc(C)c2)c1OCC returned ATXN2 expr inh inconclusive, HepG2 tox -12%, S2 tox 28µM* and TGFb SMAD3 inh inconclusive.

Screening data as filed in PubChem.
